Screens deposited in PubChem BioAssay by several laboratories.
CYP2C19 activ – activators of human cytochrome P450 2C19. 96,000 tested, under 10 active. P33261. AID 1025. activation factor at 5 µM. recombinant CYP2C19, luciferin-H EGE luminescence; hits give high values; 0 = fully inhibited enzyme, 1 = untreated enzyme;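 active means activation factor of at least 2 at 5 µM in the primary screen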;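 further: 0 = wells with 2.5 mM tranylcypromine and 1 = vehicle-only wells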
CYP2C19 inhib – blocks human cytochrome P450 2C19; P33261; CYP2C19 Supersomes, luciferin-H EGE luminescence, 30 min; inhibition, % at 5 µM; 96,000 compounds, 21% hits;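 active means CYP2C19 inhibition above a set limit at 5 µM in the primary screen, cut at about 50% in these data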;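 further: plate controls were negative control wells for no effect and 2.5 mM tranylcypromine positive control for full effect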
PLK1 PBD inh – Plk1 (human) PBD binding inhibition; P53350; Plk1 PBD phosphopeptide binding, fluorescence polarization; inhibition, %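 (tested at about 20 µM)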; 97,000 compounds, 0.13% hits; in the data active means inhibition above about 34%, passing the limit was not always enough
PLK1 kinase inh – blocks human PLK1 kinase activity. P53350. recombinant PLK1 kinase, TR-FRET peptide phosphorylation. inhibition, % at 10 µM. 97,000 compounds, 0.53% hits;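 active means inhibition of 50% or more in the single-concentration screen; inactive means inhibition below 50%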;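 further: 0% = DMSO max control and 100% = H-89 dihydrochloride min control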
CYP2C9 inhib – blocks human cytochrome P450 2C9. AID 777. CYP2C9 Supersomes, luciferin-H conversion, luminescence. inhibition, % at 5 µM. 96,000 compounds, 20% hits. P11712;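 active means blocking of liver enzyme CYP2C9 beyond about 50% at 5 µM, limit read from the data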
Target sequence (P11712 whole entry, looked up): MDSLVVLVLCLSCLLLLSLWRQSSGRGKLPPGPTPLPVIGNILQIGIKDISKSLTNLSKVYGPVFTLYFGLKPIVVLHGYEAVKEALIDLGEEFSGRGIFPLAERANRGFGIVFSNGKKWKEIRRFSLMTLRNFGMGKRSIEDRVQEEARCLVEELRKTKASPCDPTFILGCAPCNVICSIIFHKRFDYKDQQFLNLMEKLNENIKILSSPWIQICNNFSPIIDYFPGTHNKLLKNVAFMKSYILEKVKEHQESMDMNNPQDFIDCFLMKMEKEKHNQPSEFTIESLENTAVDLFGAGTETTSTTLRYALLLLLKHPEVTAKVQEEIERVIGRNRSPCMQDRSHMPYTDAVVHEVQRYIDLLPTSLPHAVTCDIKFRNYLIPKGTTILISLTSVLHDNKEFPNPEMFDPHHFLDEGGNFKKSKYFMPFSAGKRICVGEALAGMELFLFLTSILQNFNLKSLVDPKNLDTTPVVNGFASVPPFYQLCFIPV
CYP2C9 activ – CYP2C9 (human) activation | P11712 | activation factor at 5 µM | AID 1024 | 96,000 compounds, 1.4% hits | recombinant CYP2C9, luciferin-H conversion, luminescence; hits give high values; factor 1 = untreated enzyme, 0 = blocked;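 active means activation factor of 2 or more for CYP2C9 at a 5 µM dose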;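 further: 0 = sulfaphenazole-blocked wells and 1 = vehicle-only wells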
Starred values were filed as active, the others as inactive. An excerpt weighted towards active compounds, which were near 28% of everything screened.

What do the screens show for `CN(C)S(=O)(=O)c1ccc(C(=O)OCn2nnc3ccccc3c2=O)cc1`?
CYP2C19 activ: 1; CYP2C19 inhib: 5; PLK1 PBD inh: -10; PLK1 kinase inh: -20; CYP2C9 inhib: 59*; CYP2C9 activ: 0.4

Results for O=C(CC(c1ccccc1)c1ccccc1O)NCCN1CCOCC1 (stereo not drawn) ?
CYP2C19 activ: 0.5; CYP2C19 inhib: 54*; CYP2C9 inhib: 46; CYP2C9 activ: 0.5

Results for O=P(OC1CCCCC1)(OC1CCCCC1)C(O)c1c(Cl)cccc1Cl (stereo not drawn) ?
CYP2C19 activ: 0.8; CYP2C19 inhib: 18; PLK1 PBD inh: -4; PLK1 kinase inh: -10; CYP2C9 inhib: 35; CYP2C9 activ: 0.7

How did O=C(CN(C(=O)CNS(=O)(=O)c1ccccc1)C1CCCC1)NCc1ccco1 do in these assays?
CYP2C19 activ: 0.5; CYP2C19 inhib: 46; CYP2C9 inhib: 18; CYP2C9 activ: 0.8

Results for C=CCOC(=O)C1=C(C)NC(SCC(=O)Nc2ccccc2)=C(C#N)C1c1ccco1 (stereo not drawn) ?
CYP2C19 activ: 0.4; CYP2C19 inhib: 60*; PLK1 PBD inh: -24; PLK1 kinase inh: -9; CYP2C9 inhib: 72*; CYP2C9 activ: 0.3

Results for COCCNC(=O)COC(=O)/C=C/c1c(C)nn(Cc2ccc(Cl)cc2Cl)c1Cl ?
CYP2C19 activ: 0.7; CYP2C19 inhib: 26; PLK1 PBD inh: -20; PLK1 kinase inh: -14; CYP2C9 inhib: 56*; CYP2C9 activ: 0.4

Results for O=S(=O)(c1ccc(F)cc1)N(CCO)CC(O)Cn1c2ccccc2c2ccccc21 (stereo not drawn) ?
CYP2C19 activ: 0; CYP2C19 inhib: 97*; PLK1 PBD inh: -4; PLK1 kinase inh: -3; CYP2C9 inhib: 57*; CYP2C9 activ: 0.4

What do the screens show for `COc1ccc(C)cc1NC(=O)CN(C)S(=O)(=O)c1cccs1`?
CYP2C19 activ: 0.1; CYP2C19 inhib: 89*; PLK1 PBD inh: -17; PLK1 kinase inh: -6; CYP2C9 inhib: -134; CYP2C9 activ: 2.3*

How did Cc1ccc2nc(SCC(=O)Nc3cccc([N+](=O)[O-])c3)[nH]c2c1 do in these assays?
CYP2C19 activ: 0.5; CYP2C19 inhib: 46; PLK1 PBD inh: 40; PLK1 kinase inh: -14; CYP2C9 inhib: 90*; CYP2C9 activ: 0.1

How did COc1cc(COCC(O)CN2CCOCC2)cc(OC)c1OC (stereo not drawn) do in these assays?
CYP2C19 activ: 0.9; CYP2C19 inhib: 9; PLK1 PBD inh: -2; PLK1 kinase inh: -6; CYP2C9 inhib: -10; CYP2C9 activ: 1.1

How did NC(=O)C1(N2CCCCC2)CCN(CC(=O)Nc2ccccc2Sc2ccccc2)CC1 do in these assays?
CYP2C19 activ: 0.2; CYP2C19 inhib: 79*; PLK1 PBD inh: -42; PLK1 kinase inh: 4; CYP2C9 inhib: 50; CYP2C9 activ: 0.5

What do the screens show for `C=CCn1c(C)cc(C(=O)CSc2nnc(-c3cccc(S(=O)(=O)N(CC)CC)c3)o2)c1C`?
CYP2C19 activ: 0.1; CYP2C19 inhib: 87*; PLK1 PBD inh: 20; PLK1 kinase inh: -19; CYP2C9 inhib: 89*; CYP2C9 activ: 0.1

Results for Cn1c(SCCSc2nnc(-c3ccccc3)n2C)nnc1-c1ccccc1 ?
CYP2C19 activ: 1; CYP2C19 inhib: -2; CYP2C9 inhib: 0; CYP2C9 activ: 1

How did O=C(CS(=O)(=O)Cc1ccccc1)Nc1ccc(Cl)cn1 do in these assays?
PLK1 PBD inh: -16; PLK1 kinase inh: -1

What do the screens show for `CCOC(=O)CN1NC2(CCCCC2)NC1=S`?
CYP2C19 activ: 0.8; CYP2C19 inhib: 18; PLK1 PBD inh: -28; PLK1 kinase inh: -7; CYP2C9 inhib: 18; CYP2C9 activ: 0.8

What do the screens show for `O=C(NC1CCCCC1)C1CCN(c2cnccn2)CC1`?
CYP2C19 activ: 1.1; CYP2C19 inhib: -9; PLK1 PBD inh: -10; PLK1 kinase inh: -18; CYP2C9 inhib: -47; CYP2C9 activ: 1.5

Results for CCOC(=O)C1=C(C)OC(N)=C(C#N)C1c1cc(C)sc1C (stereo not drawn) ?
CYP2C19 activ: 0.1; CYP2C19 inhib: 92*; PLK1 PBD inh: 2; PLK1 kinase inh: -3; CYP2C9 inhib: 36; CYP2C9 activ: 0.6

Results for CCn1c(NC(=S)Nc2ccccc2)nc2ccccc21 ?
CYP2C19 activ: 0.7; CYP2C19 inhib: 32; PLK1 PBD inh: -13; PLK1 kinase inh: -9; CYP2C9 inhib: 20; CYP2C9 activ: 0.8

How did Cc1cccc(NS(=O)(=O)c2cc(C(=O)N3CCN(C)CC3)ccc2C)c1 do in these assays?
CYP2C19 activ: 0.7; CYP2C19 inhib: 29; PLK1 PBD inh: -22; PLK1 kinase inh: 2; CYP2C9 inhib: 20; CYP2C9 activ: 0.8

How did Cc1ccc(-n2ncc(C#N)c2/N=C/N2CCOCC2)cc1 do in these assays?
CYP2C19 activ: 0.1; CYP2C19 inhib: 85*; PLK1 PBD inh: 9; PLK1 kinase inh: -11; CYP2C9 inhib: 65*; CYP2C9 activ: 0.4

How did O=C(CN(C(=O)CCC(=O)Nc1nccs1)c1ccc2c(c1)OCCO2)NCc1ccco1 do in these assays?
CYP2C19 activ: 0.6; CYP2C19 inhib: 44; CYP2C9 inhib: 16; CYP2C9 activ: 0.8

How did CCOC(=O)CC1=C(C(=O)OCC)C(c2cccnc2)C(C#N)=C(N)O1 (stereo not drawn) do in these assays?
CYP2C19 activ: 0.4; CYP2C19 inhib: 56*; PLK1 PBD inh: 19; PLK1 kinase inh: -10; CYP2C9 inhib: 32; CYP2C9 activ: 0.7

How did Cc1cc(OCC(=O)N2CCCC2)cc(C)c1Cl do in these assays?
CYP2C19 activ: 0.9; CYP2C19 inhib: 8; PLK1 PBD inh: -10; PLK1 kinase inh: -11; CYP2C9 inhib: -39; CYP2C9 activ: 1.4

How did CCc1nc(Nc2ccc3c(c2)OCCO3)c2oc3ccccc3c2n1 do in these assays?
CYP2C19 activ: 0.6; CYP2C19 inhib: 40; PLK1 PBD inh: 8; PLK1 kinase inh: -5; CYP2C9 inhib: 21; CYP2C9 activ: 0.8

Results for Cc1ccc(S(=O)(=O)N2CCSC2)cc1C ?
CYP2C19 activ: 0.9; CYP2C19 inhib: 7; PLK1 PBD inh: -14; PLK1 kinase inh: -14; CYP2C9 inhib: -131; CYP2C9 activ: 2.3*

Results for CSc1ccc(Cn2nnc(C(=O)Nc3ccc(C)c(C)c3)c2N)cc1 ?
CYP2C19 activ: 0.6; CYP2C19 inhib: 37; PLK1 PBD inh: -2; PLK1 kinase inh: -2; CYP2C9 inhib: 25; CYP2C9 activ: 0.7

How did COCC(C)NS(=O)(=O)c1ccc(OC)cc1 (stereo not drawn) do in these assays?
CYP2C19 activ: 0.4; CYP2C19 inhib: 61*; PLK1 PBD inh: -19; PLK1 kinase inh: -2; CYP2C9 inhib: -21; CYP2C9 activ: 1.2

How did COC(=O)c1ccccc1NC(=O)CSCC(=O)Nc1ccccc1 do in these assays?
CYP2C19 activ: 0.5; CYP2C19 inhib: 53*; PLK1 PBD inh: 3; PLK1 kinase inh: -7; CYP2C9 inhib: 34; CYP2C9 activ: 0.7

Results for Cc1cccc(-n2cnc(C(=O)N/N=C\c3ccc(Br)cc3)c2)n1 ?
CYP2C19 activ: 0.9; CYP2C19 inhib: 14; PLK1 PBD inh: -7; PLK1 kinase inh: -7; CYP2C9 inhib: -24; CYP2C9 activ: 1.2
